Our source for the growth values is PubChem BioAssay (NCI).

Holding throughout (experiment): NCI-60 one-dose screen, 48 h (100 = growth as untreated, 0 = no growth, -100 = all killed)
In one experiment the test system is HCT-15 colon. The settings on record: 10 µM unless noted.
Another experiment has as its system SNB-19 CNS. The following applies: 10 µM unless noted.
The test system of the next experiment is U251 CNS. The settings on record: 10 µM unless noted.
In the next experiment the test system is PC-3 prostate. The settings on record: 10 µM unless noted.
The subject of another experiment is UACC-62 melanoma. The following applies: 10 µM unless noted.
The next experiment has as its system LOX IMVI melanoma. The settings on record: 10 µM unless noted.
In a further experiment the test system is SK-MEL-28 melanoma. The following applies: 10 µM unless noted.
Another experiment concerns SK-MEL-5 melanoma. The following applies: 10 µM unless noted.
The next experiment has as its system SNB-75 CNS. The settings on record: 10 µM.
The test system of a further experiment is HT29 colon. The following applies: 10 µM unless noted.

The panel holds about 83,000 compounds, 20% with a hit somewhere; the sample as a whole holds those more often.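 Compound tested at a single concentration for 48 hours in 96-well plates; a percent growth value below 10 was scored as active.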 Values without a mark were called inactive. Activity calls are given as the source filed them.

With `COc1ccccc1CNCCCN1C(=O)c2ccc3c4c(ccc(c24)C1=O)C(=O)N(CCCNCCCCNCCCN)C3=O`, the growth was -32.1% (active) in the experiment on HCT-15 colon; -31.1% (active) in the experiment with SNB-19 CNS; -51.8% (active) with U251 CNS; -1.44% (active) with PC-3 prostate; -52% (active) in the experiment on UACC-62 melanoma; 1.41% (active) in the experiment with LOX IMVI melanoma. Moreover, the growth in the experiment with SK-MEL-28 melanoma was -75.7% (active).
`COc1cc2c(cc1O)CCN1C[C@@H](CC(C)C)[C@@H](O)C[C@@H]21`: the growth is 106% in the experiment on HCT-15 colon; 102% in the experiment with SNB-19 CNS; 92.1% in the experiment on U251 CNS; 86.3% with PC-3 prostate; 107% with SK-MEL-5 melanoma; 93.1% with UACC-62 melanoma. Also, the growth with LOX IMVI melanoma was 97.8%; with SK-MEL-28 melanoma it was 106%.
With `O=[N+]([O-])c1ccc(OCCCOc2ccccc2)cc1`, the growth in the experiment with HCT-15 colon is 99.4%; in the experiment with SNB-19 CNS it was 105%; in the experiment on U251 CNS, 90.7%; in the experiment with PC-3 prostate, 94.3%; in the experiment with SK-MEL-5 melanoma, 105%; with UACC-62 melanoma, 93.7%. In addition, the figures for the growth in the experiment on LOX IMVI melanoma and in the experiment on SK-MEL-28 melanoma were 97.6% and 103%, respectively.
Turning to `COc1ccc2c(c1)NC1=C(C(=O)OC1)C2c1cc(OC)c2c(c1)OCO2` (stereo not drawn), the growth with HCT-15 colon was 16.5%; in the experiment on SNB-75 CNS it was 53.6%; with SNB-19 CNS, 37.3%; in the experiment on U251 CNS, 21.1%; in the experiment on PC-3 prostate, 24.3%; in the experiment on UACC-62 melanoma it was 50.8%. The growth was 19% in the experiment with LOX IMVI melanoma and 66.9% in the experiment on SK-MEL-28 melanoma.
As for `O=C([O][Sn]([O]C(=O)c1ccccn1)([c]1ccccc1)[c]1ccccc1)c1ccccn1`, the growth was 81.7% in the experiment on HCT-15 colon; 105% in the experiment with SNB-19 CNS; 86.3% in the experiment with U251 CNS; 93.1% with PC-3 prostate; 84.3% with SK-MEL-5 melanoma; 50.6% in the experiment on LOX IMVI melanoma. Also, the growth in the experiment with SK-MEL-28 melanoma was 98.1%.
With `CCN(CC)CCOc1ccc(Cl)c(C)c1`, the growth is 104% in the experiment on HCT-15 colon; 93.4% in the experiment on SNB-75 CNS; 101% in the experiment on SNB-19 CNS; 107% with U251 CNS; 101% in the experiment with PC-3 prostate; 104% with UACC-62 melanoma. The growth in the experiment with LOX IMVI melanoma is 101%; in the experiment on SK-MEL-28 melanoma, 107%.
`Cc1cc(C(C)(C)C)ccc1S`: the growth was 97.5% with HT29 colon; 91.4% with SNB-75 CNS; 105% in the experiment with SNB-19 CNS; 109% in the experiment on U251 CNS; 85.6% with PC-3 prostate; 111% in the experiment with SK-MEL-5 melanoma. Further, the growth was 98.6% in the experiment with UACC-62 melanoma, 103% in the experiment with LOX IMVI melanoma and 104% in the experiment on SK-MEL-28 melanoma.
In the case of `O=C(/C=C/c1ccccc1)c1cccc(O)c1`, the growth is 32.3% with HT29 colon; 61.9% in the experiment on U251 CNS; 103% in the experiment with PC-3 prostate; 107% with SK-MEL-5 melanoma; 81.7% with LOX IMVI melanoma; 104% in the experiment with SK-MEL-28 melanoma.
For `C=C(C)[C@@H]1C[C@@H]2Cc3cc(Cl)ccc3N1O2`, the growth in the experiment on HCT-15 colon is 97.9%; in the experiment on U251 CNS, 94.5%; with PC-3 prostate, 96.5%; in the experiment on SK-MEL-5 melanoma it was 95.8%; in the experiment with UACC-62 melanoma it was 94.9%; with LOX IMVI melanoma, 99.3%. For the same molecule, the growth with SK-MEL-28 melanoma was 108%.
`COc1ccc(-c2nc3sccn3c2/C=C/C(=O)c2cc(F)cc(F)c2)cc1`: the growth was 65.2% with HT29 colon; 42.3% in the experiment with SNB-75 CNS; 67.8% in the experiment on SNB-19 CNS; 45.4% in the experiment with U251 CNS; 62.3% with PC-3 prostate; 80.9% in the experiment with SK-MEL-5 melanoma. The values for the growth with UACC-62 melanoma, with LOX IMVI melanoma and with SK-MEL-28 melanoma were 54.4%, 50.1% and 93%, respectively.
For `CC(C)NCCCNC1=C(Cl)C(=O)c2ccccc2C1=O`, the growth in the experiment on HT29 colon was 83.1%; in the experiment on SNB-19 CNS, 106%; with U251 CNS, 52.9%; with PC-3 prostate, 57.5%; with SK-MEL-5 melanoma, 44.3%; in the experiment with UACC-62 melanoma, 92.7%. The growth in the experiment with LOX IMVI melanoma was 25.9%; in the experiment with SK-MEL-28 melanoma, 112%.
As to `OCc1ncc(-c2ccccc2)s1`, the growth is 102% with HT29 colon; 78.8% in the experiment on SNB-75 CNS; 98.5% in the experiment on SNB-19 CNS; 89.4% in the experiment on PC-3 prostate; 105% in the experiment on SK-MEL-5 melanoma; 106% with UACC-62 melanoma. Further, in the experiment on SK-MEL-28 melanoma, the growth is 132%.
On to `Cn1c2ccc(Br)cc2c2c3c(c4c5ccccc5[nH]c4c21)C(=O)N(O)C3=O`, for which the growth in the experiment on HT29 colon is -76.4% (active); in the experiment with SNB-75 CNS it was -86.9% (active); with SNB-19 CNS, -35.8% (active); in the experiment on U251 CNS, -71% (active); with PC-3 prostate, -43.9% (active); in the experiment on SK-MEL-5 melanoma, -97.8% (active). Besides, the figures for the growth with UACC-62 melanoma, with LOX IMVI melanoma and in the experiment on SK-MEL-28 melanoma were -72.3% (active), -80.9% (active) and -79.3% (active), respectively.
Turning to `CCOC(=O)NNC(=S)Nc1ccccc1`, the growth with HT29 colon is 105%; with SNB-19 CNS it was 97.9%; in the experiment on U251 CNS, 101%; with PC-3 prostate, 100%; in the experiment on SK-MEL-5 melanoma, 100%; with UACC-62 melanoma it was 95.5%. For the same molecule, the growth in the experiment on LOX IMVI melanoma was 100%; in the experiment with SK-MEL-28 melanoma it was 106%.
For the molecule `N#Cc1ccc(N2Cc3ccccc3OC3=C2C(=O)c2c(O)ccc(O)c2C3=O)cc1`, the growth with HT29 colon is -62.4% (active); in the experiment on SNB-19 CNS, 27.6%; in the experiment on U251 CNS, 10.2%; in the experiment on PC-3 prostate, -25.6% (active); in the experiment on SK-MEL-5 melanoma it was 59.9%; in the experiment on UACC-62 melanoma, -26.3% (active). Besides, the growth was -49.7% (active) with LOX IMVI melanoma and -32.2% (active) in the experiment on SK-MEL-28 melanoma.
Take `O=C(/C=C/c1cc(-c2ccc3c(c2)OCO3)n[nH]1)c1ccc2c(c1)OCO2`: the growth in the experiment with HT29 colon is 100%; with SNB-75 CNS, 101%; in the experiment with SNB-19 CNS, 72%; in the experiment with U251 CNS it was 75.7%; in the experiment with PC-3 prostate, 74.6%; in the experiment with SK-MEL-5 melanoma, 98%. The results for the growth with LOX IMVI melanoma and in the experiment with SK-MEL-28 melanoma were 87.6% and 109%, respectively.
Turning to `CC(C)CC1NC(C)(C)CO1` (stereo not drawn), the growth in the experiment with HT29 colon was 97.5%; in the experiment with SNB-19 CNS, 115%; in the experiment with U251 CNS, 109%; with PC-3 prostate, 94.4%; in the experiment with SK-MEL-5 melanoma it was 104%; in the experiment on UACC-62 melanoma, 106%. Moreover, the growth was 97.2% with LOX IMVI melanoma and 111% with SK-MEL-28 melanoma.
